# PubChem BioAssay
# Calls of active or inactive are those of the source.
# Columns and labels:
# [1] = biological target: Albumin (Bos taurus) (UniProt P02769); experiment: compounds binding labelled BSA control protein – biochemical, small-molecule microarray, Alexa647 label, 635/667 nm fluorescence, artefact control for SMM control protein annotation, profiling panel (AID 1118); conditions: BSA-A647 binding, fluorescence 635 nm, higher = more signal;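 further: score merges 667 nm emission intensity and signal-to-noise per printed compound spot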
# [2] = probe aXIP binding to arrayed compounds – biochemical, NeuroSMM set, 635/667 nm fluorescence, primary screen (AID 1119); conditions: small-molecule microarray, higher = more signal, called active from +8 up or from −8 down;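 further: probe is the protein aXip251-270 applied at 1 µg/mL to compound-printed slides; binding of probe to printed compounds measured as 667 nm fluorescence plus signal to noise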
# [3] = probe aNOTCH3 binding on compound microarray – biochemical, small-molecule microarray, 635/667 nm fluorescence, primary screen (AID 1120); conditions: higher = more signal;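 further: probe is a biotin-tagged antibody raised against NOTCH3 rather than NOTCH3 protein; score merges spot fluorescence near 667 nm with spot signal to noise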
# [4] = probe aNOTCH2 binding on compound microarray – biochemical, small-molecule microarray, 635/667 nm fluorescence, primary screen (AID 1121); conditions: higher = more signal;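 further: score merges feature fluorescence read at 667 nm with its signal to noise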
# [5] = biological target: Carbonic anhydrase 2 (Homo sapiens) (UniProt P00918); experiment: compounds binding carbonic anhydrase 2 – biochemical, small-molecule microarray, Alexa647-labelled CAII, profiling panel (AID 1122); conditions: CAII-A647 binding fluorescence, higher = more signal
# [6] = COS7 lysate on small-molecule microarray, probe aHis, 635 nm (AID 1123); conditions: COS7 cell lysate, fluorescence, higher = more signal;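 further: z-score combines 667nm fluorescence intensity with signal-to-noise per printed compound spot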
# [7] = probe aLAP1 signal on lysate-treated microarray – cell lysate, small-molecule microarray, COS7 lysate, primary screen (AID 1124); conditions: probe aLAP1, fluorescence, higher = more signal;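 further: lysate comes from COS7 cells expressing LAP1 and is applied at 0.3 µg/mL; score merges spot fluorescence near 667 nm with signal-to-noise over triplicate slides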
# [8] = system: Sam68 (KHDRBS1); experiment: compounds binding KHDRBS1 protein – biochemical, small-molecule microarray, 635 nm fluorescence, primary screen (AID 1125); conditions: higher = more signal;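 further: score merges 667 nm channel intensity with signal to noise over triplicate slides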
# [9] = system: Chordin-like protein 2 (CHRDL2); experiment: compounds binding chordin-like 2 – biochemical, small-molecule microarray, 635 nm fluorescence, primary screen (AID 1126); conditions: fluorescence 635 nm, higher = more signal;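 further: printed compound slides probed with Chrdl2 protein at 4 µg/mL for 1 h at 4 C; score merges 667 nm emission intensity with signal to noise over three replicate slides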
# [10] = biological target: Concanavalin-A (Canavalia ensiformis) (UniProt P02866); experiment: compounds binding concanavalin A lectin – biochemical, small-molecule microarray, Alexa647 label, 635 nm, artefact control for SMM control protein annotation, primary screen (AID 1127); conditions: ConA-A647 binding fluorescence, higher = more signal;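 further: z combines 667 nm emission intensity with signal-to-noise across three replicate slides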
# [11] = compounds binding Alexa647 anti-His antibody – biochemical, small-molecule microarray, 635 nm fluorescence, artefact control for SMM control protein annotation, primary screen (AID 1128); conditions: higher = more signal;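 further: score merges feature fluorescence with signal-to-noise for each printed compound spot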
# [12] = system: Human papillomavirus type 1a E7 protein (residues 1-88); experiment: HPV1a E7 small-molecule binders, primary screen, biochemical, small-molecule microarray, residues 1-88, 635 nm (AID 1129); conditions: small-molecule microarray binding, fluorescence 635 nm; higher = more signal
# [13] = biological target: Focal adhesion kinase 1 (Homo sapiens) (UniProt Q05397); experiment: PTK2 protein binding on printed compound slides – biochemical, small-molecule microarray, 635/667 nm fluorescence, BSA, DTT, primary screen (AID 1130); conditions: 635 nm fluorescence, higher = more signal;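 further: composite of spot emission at 667 nm and signal to noise over triplicate slides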
# [14] = system: Fibrinogen (Alexa647-labelled); experiment: Alexa647-fibrinogen binding to printed small molecules – biochemical, small-molecule microarray, 635/667 nm fluorescence, artefact control for SMM control-protein annotation, profiling panel (AID 1131); conditions: fibrinogen-A647 binding fluorescence, higher = more signal;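 further: z-score merges 667 nm fluorescence with per-spot signal-to-noise over triplicate slides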
# [15] = biological target: Follistatin (Homo sapiens) (UniProt P19883); experiment: FST protein binding to printed compounds – biochemical, small-molecule microarray, 635/667 nm fluorescence, primary screen (AID 1132); conditions: 635 nm fluorescence, higher = more signal
# [16] = biological target: Fibroblast growth factor 2 (Homo sapiens) (UniProt P09038); experiment: basic fibroblast growth factor binding to printed compounds – biochemical, small-molecule microarray, 635/667 nm fluorescence, primary screen (AID 1133); conditions: FGF2, fluorescence 635/667, higher = more signal
# [17] = JC-1 mitochondrial potential readout, lung cancer cells – cell-based, A549, JC-1 fluorescence, basal, 24 h, 100 nL, profiling panel (AID 1138); conditions: higher = more signal;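 further: A549 lung adenocarcinoma cells under basal conditions with no added stimulus; test concentration not given here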
# [18] = system: Lefty1; experiment: Lefty1 protein binding to printed compounds – biochemical, small-molecule microarray, 635/667 nm fluorescence, primary screen (AID 1139); conditions: fluorescence 635/667, higher = more signal
# [19] = system: wheat germ agglutinin (Triticum aestivum), Alexa647-labelled; experiment: Alexa647-WGA lectin binding to printed small molecules – biochemical, small-molecule microarray, 635/667 nm fluorescence, artefact control for SMM control-protein annotation, profiling panel (AID 1140); conditions: WGA-A647 binding, 635 nm fluorescence, higher = more signal;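 further: score merges 667 nm feature emission with signal to noise over triplicate slides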
# [20] = biological target: Luciferin 4-monooxygenase (Photinus pyralis) (UniProt P08659); experiment: inhibition of purified Photinus pyralis luciferase – biochemical, luminescence, purified enzyme, 2006 set, primary screen (AID 1141); conditions: purified firefly luciferase, SteadyGlo luminescence, 30 min; higher = more signal, called active from +8 up or from −8 down;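 further: cell-free assay with purified firefly luciferase at 100 ng per well in PBS; test concentration not given here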
# Sequence of Luciferin 4-monooxygenase (Photinus pyralis) (P08659 whole entry, looked up): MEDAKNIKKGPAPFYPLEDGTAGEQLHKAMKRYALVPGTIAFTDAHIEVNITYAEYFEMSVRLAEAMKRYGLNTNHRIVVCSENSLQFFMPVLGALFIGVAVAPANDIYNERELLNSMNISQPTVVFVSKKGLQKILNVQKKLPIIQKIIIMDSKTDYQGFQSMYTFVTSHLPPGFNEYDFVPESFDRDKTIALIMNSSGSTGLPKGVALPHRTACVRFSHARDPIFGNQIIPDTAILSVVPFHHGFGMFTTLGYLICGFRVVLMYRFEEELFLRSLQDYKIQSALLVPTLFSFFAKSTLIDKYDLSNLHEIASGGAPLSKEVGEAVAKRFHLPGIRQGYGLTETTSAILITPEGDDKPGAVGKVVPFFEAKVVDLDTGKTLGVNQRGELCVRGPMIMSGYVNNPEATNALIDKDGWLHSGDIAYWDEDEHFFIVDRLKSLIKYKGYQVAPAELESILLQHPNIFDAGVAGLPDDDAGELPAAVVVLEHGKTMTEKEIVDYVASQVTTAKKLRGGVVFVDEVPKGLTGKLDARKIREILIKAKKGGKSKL
# Sequence of Fibroblast growth factor 2 (Homo sapiens) (P09038 whole entry, looked up): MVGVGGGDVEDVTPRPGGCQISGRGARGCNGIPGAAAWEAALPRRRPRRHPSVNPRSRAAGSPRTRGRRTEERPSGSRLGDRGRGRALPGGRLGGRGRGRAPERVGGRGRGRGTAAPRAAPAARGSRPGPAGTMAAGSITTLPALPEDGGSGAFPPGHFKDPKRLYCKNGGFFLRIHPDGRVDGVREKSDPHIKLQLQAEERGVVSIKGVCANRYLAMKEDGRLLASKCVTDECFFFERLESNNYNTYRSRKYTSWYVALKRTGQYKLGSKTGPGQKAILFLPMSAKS
# Sequence of Albumin (Bos taurus) (P02769 whole entry, looked up): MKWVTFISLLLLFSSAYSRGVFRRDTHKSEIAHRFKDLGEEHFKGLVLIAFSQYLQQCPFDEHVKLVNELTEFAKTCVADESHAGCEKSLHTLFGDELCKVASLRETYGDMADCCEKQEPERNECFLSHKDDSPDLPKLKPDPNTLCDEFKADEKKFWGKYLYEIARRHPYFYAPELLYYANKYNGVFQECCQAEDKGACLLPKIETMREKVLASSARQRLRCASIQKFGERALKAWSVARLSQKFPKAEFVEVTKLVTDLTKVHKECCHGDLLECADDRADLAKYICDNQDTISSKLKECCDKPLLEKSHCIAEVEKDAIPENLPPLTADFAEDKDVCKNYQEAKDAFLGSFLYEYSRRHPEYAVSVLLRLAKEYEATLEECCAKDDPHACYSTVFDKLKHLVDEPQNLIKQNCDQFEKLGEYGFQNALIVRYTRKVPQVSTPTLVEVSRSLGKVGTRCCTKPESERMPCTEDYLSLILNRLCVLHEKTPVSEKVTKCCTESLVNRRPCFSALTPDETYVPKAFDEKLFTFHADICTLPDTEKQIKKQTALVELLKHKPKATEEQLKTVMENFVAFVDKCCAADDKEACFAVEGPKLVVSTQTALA
# Sequence of Concanavalin-A (Canavalia ensiformis) (P02866 whole entry, looked up): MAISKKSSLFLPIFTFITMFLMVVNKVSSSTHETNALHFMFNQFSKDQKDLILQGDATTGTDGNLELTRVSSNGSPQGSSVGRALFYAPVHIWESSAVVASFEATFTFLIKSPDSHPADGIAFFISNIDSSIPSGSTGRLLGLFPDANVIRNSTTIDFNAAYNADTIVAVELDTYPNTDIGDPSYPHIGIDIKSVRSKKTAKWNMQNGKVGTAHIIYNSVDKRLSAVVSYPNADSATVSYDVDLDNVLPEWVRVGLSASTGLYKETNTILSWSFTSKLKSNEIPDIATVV
# Sequence of Follistatin (Homo sapiens) (P19883 whole entry, looked up): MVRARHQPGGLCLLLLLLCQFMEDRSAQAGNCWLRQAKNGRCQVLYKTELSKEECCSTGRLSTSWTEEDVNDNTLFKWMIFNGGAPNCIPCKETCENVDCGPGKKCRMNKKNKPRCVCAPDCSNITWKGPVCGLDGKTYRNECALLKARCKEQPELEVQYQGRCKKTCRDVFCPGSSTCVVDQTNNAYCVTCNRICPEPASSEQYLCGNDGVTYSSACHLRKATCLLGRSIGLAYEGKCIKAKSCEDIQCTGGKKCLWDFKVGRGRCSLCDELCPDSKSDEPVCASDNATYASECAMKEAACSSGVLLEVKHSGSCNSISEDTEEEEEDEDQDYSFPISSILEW
# Sequence of Focal adhesion kinase 1 (Homo sapiens) (Q05397 whole entry, looked up): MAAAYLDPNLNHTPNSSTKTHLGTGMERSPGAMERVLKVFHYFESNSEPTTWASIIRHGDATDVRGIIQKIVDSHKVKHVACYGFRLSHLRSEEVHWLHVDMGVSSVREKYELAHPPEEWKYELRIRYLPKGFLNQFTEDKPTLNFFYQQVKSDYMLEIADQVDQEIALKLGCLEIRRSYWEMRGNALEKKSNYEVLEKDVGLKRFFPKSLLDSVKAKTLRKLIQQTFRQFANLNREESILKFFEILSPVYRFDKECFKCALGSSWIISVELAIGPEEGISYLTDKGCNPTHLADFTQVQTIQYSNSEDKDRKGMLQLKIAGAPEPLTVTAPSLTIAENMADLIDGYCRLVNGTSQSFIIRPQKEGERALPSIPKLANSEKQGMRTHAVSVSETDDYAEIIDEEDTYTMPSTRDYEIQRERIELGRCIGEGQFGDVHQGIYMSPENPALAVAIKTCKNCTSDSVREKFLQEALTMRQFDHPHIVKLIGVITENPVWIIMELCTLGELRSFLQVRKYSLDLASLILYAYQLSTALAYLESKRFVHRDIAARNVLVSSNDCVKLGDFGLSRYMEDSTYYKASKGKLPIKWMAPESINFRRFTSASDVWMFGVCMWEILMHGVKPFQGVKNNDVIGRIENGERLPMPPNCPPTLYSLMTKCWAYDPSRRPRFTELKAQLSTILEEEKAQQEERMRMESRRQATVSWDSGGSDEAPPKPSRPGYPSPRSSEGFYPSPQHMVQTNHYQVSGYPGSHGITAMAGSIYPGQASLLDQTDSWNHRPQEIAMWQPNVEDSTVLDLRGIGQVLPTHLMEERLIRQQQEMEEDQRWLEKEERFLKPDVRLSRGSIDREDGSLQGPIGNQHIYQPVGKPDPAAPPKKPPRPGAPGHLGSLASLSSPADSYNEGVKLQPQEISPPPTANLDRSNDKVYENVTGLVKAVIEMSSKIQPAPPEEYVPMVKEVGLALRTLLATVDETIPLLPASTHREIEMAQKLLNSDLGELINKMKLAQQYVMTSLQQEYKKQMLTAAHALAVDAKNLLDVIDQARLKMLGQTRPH
SMILES,composite z-score [1],composite Z-score [2],composite z-score [3],composite z-score [4],composite z-score [5],composite z-score [6],composite z-score [7],composite z-score [8],composite z-score [9],composite z-score [10],composite z-score [11],composite z-score [12],composite z-score [13],composite z-score [14],composite z-score [15],composite z-score [16],z-score [17],composite z-score [18],composite z-score [19],z-score [20]
C=CC[C@@]1(C(=O)N(C)C)N=C(c2ccc(OCCCO)cc2)O[C@@H]1c1ccccc1CN=[N+]=[N-],0.738,0.153 (inactive),0.438,0.0674,0.397,2.48,0.71,1.33,-0.201,1.12,2.69,1.22,0.188,0.985,1.36,1.83,3.32,0.561,1.12,-0.84 (inactive)
COC(=O)C1=CC(CCCO)=CC(c2cccs2)N(Cc2cc3c(cc2Br)OCO3)C=C1C(=O)OC (stereo not given),0.739,1.26 (inactive),0.062,-0.0645,0.769,2.43,0.0385,1.3,0.249,1.21,2.57,1.25,0.87,0.999,1.08,1.43,1.33,0.273,1.13,-1.39 (inactive)
C=C(C)[C@@H]1CC=C(C(O)C2C=CC3C(=O)N(c4ccccc4)C(=O)C3N2Nc2ccc([N+](=O)[O-])cc2)CC1 (stereo not given in full),0.83,0.115 (inactive),0.0254,0.09,0.558,2.92,0.22,1.32,0.077,0.246,0.594,1.27,0.0881,0.995,1.15,0.269,-1.55,1.41,0.963,0.158 (inactive)
O=C1NC(=O)C2C1C=CC(C(O)c1ccc(B(O)O)cc1)N2Nc1ccc(Cl)cc1Cl (stereo not given),0.0179,0.168 (inactive),0.0864,0.119,0.753,0.546,-0.11,-0.597,0.0005,0.423,0.207,-0.213,0.265,0.824,0.529,-0.514,-0.711,-0.382,0.641,-0.63 (inactive)
O=C(NC1CC1)[C@@H]1c2ccccc2C(=O)N(Cc2ccc(OC(F)(F)F)cc2)[C@H]1c1ccc(CO)cc1,0.22,0.061 (inactive),-0.1,-0.0974,0.642,1.41,-0.169,0.932,-0.584,-0.037,-0.0809,0.836,0.234,-1.39,0.664,0.668,1.39,0.39,0.331,1.12 (inactive)
COC(=O)[C@]1(CCC(=O)OC(C)(C)C)N=C(c2ccc(OCCCO)cc2)O[C@@H]1c1ccccc1N=[N+]=[N-],-0.257,0.62 (inactive),-0.122,-0.0618,0.589,1.63,0.254,0.68,-0.444,0.589,0.477,0.993,-0.212,-0.306,1.29,0.626,1.3,-0.0341,0.658,-6.42 (inactive)
CCCNC(=O)[C@@]1(c2ccc([N+](=O)[O-])cc2)CC(=O)N(C(C)C)[C@@H]1c1ccc(CO)cc1,0.667,-0.0527 (inactive),-0.344,-0.0876,0.801,1.7,0.188,-0.626,-1.54,-0.536,0.736,0.143,0.856,-1.19,-0.742,-0.914,-0.837,-0.844,1.19,-0.113 (inactive)
CC(C)C(CO)N1C(=O)[C@@H]2C3C(=O)OCCC/C=C\[C@H]3OC23C=CCN(Cc2ccccc2)C(=O)[C@@H]13 (stereo not given in full),-1.25,-0.157 (inactive),-0.159,-0.11,0.902,0.708,1.5,-0.173,-1.11,-1.67,-1.18,-0.359,-0.0926,-2.51,-0.908,-0.591,1.21,-0.524,-1.2,-0.59 (inactive)
COC(=O)[C@@]1(Cc2ccccc2)[C@H]2c3cc(C(=O)N(C)C)n(Cc4ccc(S(C)(=O)=O)cc4)c3C[C@H]2CN1C(=O)c1ccccc1,1.13,-0.368 (inactive),0.364,0.199,0.647,2.9,0.722,0.296,-0.755,1.08,3.21,0.884,1.31,0.989,-0.0741,-0.277,-0.699,-0.367,1.13,1.6 (inactive)
